Inhibition data for 19 compounds are collected here from PubChem BioAssay.

Values without a mark were called inactive. No rule for the calls is given here.

In this assay the target is Pantothenate synthetase (Mycobacterium tuberculosis (strain ATCC 25618 / H37Rv)) (UniProt P9WIL5). As to the kind of experiment: Recombinant Mtb pantothenate synthetase (PanC) inhibitors, coupled enzyme, confirmatory (AID 375).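 Also: 0% = full reaction with vehicle and 100% = no enzyme background.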 The following applies: coupled enzyme assay; at 10 µM, hits give high values.
Sequence of Pantothenate synthetase (Mycobacterium tuberculosis (strain ATCC 25618 / H37Rv)) (P9WIL5 whole entry, looked up): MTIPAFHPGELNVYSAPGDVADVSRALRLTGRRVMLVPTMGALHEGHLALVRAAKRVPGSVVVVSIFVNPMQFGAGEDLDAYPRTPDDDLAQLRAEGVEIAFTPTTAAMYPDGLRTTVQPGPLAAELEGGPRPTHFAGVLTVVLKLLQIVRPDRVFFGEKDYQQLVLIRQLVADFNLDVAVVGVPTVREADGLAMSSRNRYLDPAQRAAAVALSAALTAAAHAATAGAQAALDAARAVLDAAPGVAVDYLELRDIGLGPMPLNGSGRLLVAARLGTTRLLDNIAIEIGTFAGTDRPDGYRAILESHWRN
One may read the inhibition as the change of the read-out against control, counted positive when it falls. As to `COC(=O)C(F)(F)Sc1c(C)[nH]c2ccccc12`, the inhibition is 3%.
`COCCn1c(-c2ccc(OC)c(OC)c2)nc2ccccc21`: the inhibition was 0%.
For `CC1CCCN(C(=O)C23CCC(C)(C(=O)C2)C3(C)C)C1` (centres undefined), the inhibition was 0%.
With `CCOC(=O)c1cc(-c2ccccc2)sc1N` the figure was 3%; with `O=C(NCc1ccccc1)C1CCN(S(=O)(=O)N2CCCCCC2)CC1`, 2%.
For `Cc1ccc(C)n1-c1ccc(N2CCOCC2)cc1`, the inhibition was 0%.
The figure for `Cc1cc(N2CCN(c3ccccn3)CC2)n2nc(C)nc2n1` is 1%.
As to `CCOC(=O)C1CCN(c2c(N3CCCC(C(=O)OCC)C3)c(=O)c2=O)CC1` (centres undefined), the inhibition was 6%.
Take `CCCNC(=O)c1cc(S(=O)(=O)N2CCc3ccccc32)ccc1F`: the inhibition was 0%.
Take `Cc1cccc(C)c1NC(=O)C1CCCCN1C` (centres undefined): the inhibition was 0%.
The figure for `O=C(CC1CCS(=O)(=O)C1)Nc1ccc[nH]c1=O` (centres undefined) is 2%; for `O=C(c1cc2cc(Cl)cc(Cl)c2oc1=O)N1CCOCC1` it is 0%.
With `CN(C)c1cccc(C(=O)OCC(=O)NCc2ccco2)c1` the figure was 0%.
The figure for `CCCCCCNC(=O)Cc1c(O)c2ccccc2[nH]c1=O` is 5%; for `Nc1ccc(S(=O)(=O)c2ccc(N)cc2)cc1` it is 0%; for `O=C(NC12CC3CC(CC(C3)C1)C2)c1cncc(O)c1` it is 2%.
In the case of `COCCNC(=O)c1ccc(CS(=O)(=O)c2ccc(OC)cc2)o1`, the inhibition is 0%.
With `O=C(CN1C(=O)c2cccc3cccc1c23)NCC1CCCO1` (centres undefined) the figure was 5%; with `Cc1ccc(CCNC(=O)C2CCN(S(=O)(=O)c3cccc4nsnc34)CC2)cc1`, 6%.
